AHR act – AHR activators, primary screen, cell-based, luminescence, luciferase reporter, human; Aryl hydrocarbon receptor (Homo sapiens), P35869; AHR-responsive luciferase reporter cells; activation, % at 5 µM; 320,000 compounds, 2.5% hits; AID 2796, 2010; in the data active means activation above about 47%;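 further: 0% = vehicle wells and 100% = reference agonist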
Target sequence (P35869 whole entry, looked up): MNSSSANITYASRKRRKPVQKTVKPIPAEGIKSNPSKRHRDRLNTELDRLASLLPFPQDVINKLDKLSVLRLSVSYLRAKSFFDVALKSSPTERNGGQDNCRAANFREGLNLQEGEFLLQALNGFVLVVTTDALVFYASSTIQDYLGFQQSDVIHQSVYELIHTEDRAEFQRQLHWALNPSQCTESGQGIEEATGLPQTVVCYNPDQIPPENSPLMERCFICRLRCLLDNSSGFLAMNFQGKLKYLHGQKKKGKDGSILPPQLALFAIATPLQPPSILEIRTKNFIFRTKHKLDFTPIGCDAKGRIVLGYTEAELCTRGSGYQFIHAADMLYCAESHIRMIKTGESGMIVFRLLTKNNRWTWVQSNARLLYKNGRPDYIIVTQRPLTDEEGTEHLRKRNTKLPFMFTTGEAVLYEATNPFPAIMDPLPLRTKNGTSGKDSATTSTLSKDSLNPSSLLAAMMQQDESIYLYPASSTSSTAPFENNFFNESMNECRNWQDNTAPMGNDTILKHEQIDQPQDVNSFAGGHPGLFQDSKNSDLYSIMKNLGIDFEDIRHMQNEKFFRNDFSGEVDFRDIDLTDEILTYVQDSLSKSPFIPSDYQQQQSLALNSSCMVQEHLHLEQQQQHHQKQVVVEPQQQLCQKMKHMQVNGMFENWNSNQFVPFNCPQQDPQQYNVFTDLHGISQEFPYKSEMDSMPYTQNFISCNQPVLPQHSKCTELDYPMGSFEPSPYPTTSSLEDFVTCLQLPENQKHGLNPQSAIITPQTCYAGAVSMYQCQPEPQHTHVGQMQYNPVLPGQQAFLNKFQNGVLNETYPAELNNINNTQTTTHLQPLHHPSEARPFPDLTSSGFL
HSF1 inh – HSF1 inhibitors in luciferase reporter cells, primary screen, cell-based, NIH3T3, luminescence; NIH3T3-HGL HSE-luciferase, MG132-induced, luminescence 8 h; hits give low values; activity change, negative = inhibition, % at 7.5 µM (by protocol); 300,000 compounds, 0.77% hits;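 active means more than half of replicate wells show activity change below -50%, luminescence cut by over half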;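 further: luciferase reports HSF-1 transcriptional activity via heat shock element; 0% = median of DMSO wells and -100% = zero luminescence signal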
HSF1 activator – HSF-1 activators, primary screen, NIH3T3-HGL cells, MG132 stress, luminescence, single point; activation, % at 9 µM; 300,000 compounds, 1.7% hits; NIH3T3-HGL HSF-1 luciferase reporter, 8 h; 100% = twice DMSO control signal;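 active means mean replicate activation of at least 50% with a set share of replicates each reaching 50%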;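 further: 0% = median of the neutral control wells and 100% = twice that signal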
HSP90 refold inh – HSP90 inhibitors, primary screen, cell lysate, luminescence | Rabbit reticulocyte lysate, luciferase refolding luminescence, 3 h | Heat shock protein HSP 90 (rabbit reticulocyte lysate; luciferase refolding) | inhibition, % at 5.6 µM | AID 1789, 2009 | 290,000 compounds, 0.91% hits;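 active means inhibition above the screen-wide mean plus 3 SD, computed separately per campaign, cut at about 16% in these data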;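 further: 0% = DMSO wells and 100% = 60 µM geldanamycin wells; inhibitors lower the luminescence because luciferase stays unfolded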
NR0B1 inh – DAX1 (NR0B1) inhibitors, primary screen, cell-based, HEK293, Gal4-DAX1, luciferase luminescence. 340,000 compounds, 0.99% hits. HEK293 Gal4-DAX1 luciferase reporter. Nuclear receptor subfamily 0 group B member 1 (Homo sapiens), P51843. inhibition, % at 6.75 µM;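 active means inhibition above the mean over all tested compounds plus 3 SD, cut at about 4.2% in these data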;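 further: 0% = DAX1-transfected cells with DMSO and 100% = empty-vector control cells with DMSO; inhibition shows as a rise in luminescence from relieved DAX1 repression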
FXN GAA850 act – FXN promoter activators, primary screen, cell-based, luciferase luminescence, HEK293 lucGAA850; 360,000 compounds, 0.56% hits; HEK293 lucGAA850 FXN promoter luciferase reporter, 24 h; percent of 10 µM SAHA response; activation, % at 6 µM;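 active means activation above the average of all compounds screened plus 3 SD, cutoff fixed separately per campaign, cut at about 7.5% in these data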;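 further: 0% = DMSO wells and 100% = 10 µM SAHA wells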
An asterisk follows results filed as active; . = no result given. Sampled rows, rich in hits. Any-hit rate of the full collection: about 5.9%.

SMILES	AHR act	HSF1 inh	HSF1 activator	HSP90 refold inh	NR0B1 inh	FXN GAA850 act
Cc1nnc(NCCc2ccccc2)c2ccccc12	26.7	28.3	53.6*	5.7	3.3	4.4
COc1ccc(-c2noc(-c3ccccc3-c3ccccc3)n2)cc1	-5.7	-1.4	19.3	-1.4	-1.1	0.5
CN(C)CCOC(=O)NC12CC3CC(CC(C3)C1)C2	1.9	-4.6	14.0	-0.5	0.6	1.5
C1=CC2(C=C1)OC21CCC2(C=CC3(C2)OC3C2CCCCC2)CC1 (stereo unspecified)	.	.	.	.	0.7	-0.9
CCCN(CC(=O)Nc1ccccc1C)C(=O)c1ccc(Cl)c(S(=O)(=O)N2CCCC2)c1	0.9	6.9	4.1	.	5.3*	-0.6
CC(=O)c1cc2c(cc1NC(=O)C1CN(C(C)=O)c3ccccc3O1)OCO2 (stereo unspecified)	52.6*	.	.	.	-0.4	1.0
COc1ccc(OC)c(NC(=O)c2cnc3n(c2=O)CCS3)c1	50.4*	-2.7	3.2	-1.5	0.9	2.4
CCn1nc(NC(=O)c2cccs2)c2cc3ccccc3nc21	48.0*	-3.9	-8.5	-1.7	-1.5	0.7
CCN(c1ccccc1)S(=O)(=O)c1ccc(Cl)c(C(=O)N(CC2CCCO2)C2CCS(=O)(=O)C2)c1 (stereo unspecified)	-1.8	-58.2*	-64.1	-2.3	0.8	1.8
CCOC(=O)c1snc(-c2ccc(F)cc2)c1N	2.1	18.1	58.7*	-0.8	0.3	3.9
N#CC1(NC(=O)CSc2nncn2-c2ccccc2F)CCCC1	-0.7	.	.	.	0.5	-0.3
O=S(=O)(NCCCc1ccccc1)c1ccc(Cl)cc1	0.6	-8.2	2.7	2.2	-0.8	2.1
FC(F)(F)c1ccc(C2[C@H]3CN(CC4CCCCC4)[C@H](c4ccccc4)C34CC2(c2cccnc2)C4)cc1 (stereo partly specified)	-0.2	11.1	4.6	.	0.5	-2.3
CCCC#Cc1ccc2c(c1)O[C@H](CN(C)S(=O)(=O)c1cccc(OC)c1)[C@H](C)CN([C@H](C)CO)S2(=O)=O	.	.	.	.	-0.6	1.9
O=C(Nc1ccc(N2CCOCC2)c(Cl)c1)c1cccnc1Cl	-1.7	2.3	1.7	-2.1	0.9	0.7
CN1CC=C2C(C#N)=C(N)C(C#N)(C#N)C(c3cccc(Cl)c3Cl)C2C1 (stereo unspecified)	14.8	63.5	113.3*	-0.1	-1.1	-0.4
O=C(Cn1cncn1)N/N=C/c1cccc2ccccc12	69.5*	-2.4	-3.1	3.2	-1.2	3.4
COc1cccc(/C(N)=N/OC(=O)Cc2ccccc2[N+](=O)[O-])c1	60.5*	11.5	4.5	2.4	4.7*	1.6
Cc1ccc(N2CC3=C(C2=O)C(c2ccccc2)NC(=O)N3C)cc1 (stereo unspecified)	-2.1	-17.8	-15.4	-0.8	0.1	1.8
Cc1cccc(OCCOCCSc2ncccn2)c1	61.8*	-5.2	-23.2	1.8	-0.7	1.0
O=C(COc1nncc2ccccc12)Nc1ccc(F)c(F)c1	-0.7	.	.	-0.1	5.7*	-0.5
COc1ccc(/C=N/Nc2cc(N3CCCC3)nc(N3CCCC3)n2)cc1	68.3*	-19.9	-31.2	-1.2	-0.1	0.6
Cn1c(CNC(=O)c2ccc(F)cc2)cc2ccccc21	13.7	0.7	9.6	-2.5	4.3*	2.1
Cc1cc2c(c(/C=C/C(=O)c3ccccc3)c1)OC1(C=C2)Oc2ccccc2C(=O)N1C (stereo unspecified)	-1.5	45.6	74.1*	0.5	-1.7	1.4
COc1ccc(/C=N/Nc2ncnc3sc(C)c(C)c23)cc1	61.5*	-9.1	6.8	-2.3	2.4	3.8
SMILES	AHR act	HSF1 inh	HSF1 activator	HSP90 refold inh	NR0B1 inh	FXN GAA850 act
COc1ccccc1NC=C1C(=O)OC(C)(C)OC1=O	0.0	7.2	-5.8	-0.5	0.1	0.6
O=C(Oc1cccc([N+](=O)[O-])c1)c1ccc2c(=O)n3c(nc2c1)CCC3	2.9	.	.	.	-0.4	0.9
C=CCSc1nnc(-c2cccc3ccccc23)o1	2.2	.	.	.	-0.3	1.0
C/C(=N\NC(=O)c1ccccn1)C12CC3CC(CC(C3)C1)C2	4.8	-0.5	40.4	2.9	0.9	3.2
C/C(=N\Nc1nncc2ccccc12)c1ccc(OCC(=O)N(C)C)cc1	-1.4	-0.6	15.0	3.5	1.1	3.8
COc1ccc(-c2ccc(CN3C(C)C(=O)N(Cc4cn(Cc5ccco5)nn4)CCS3(=O)=O)cc2)cc1 (stereo unspecified)	.	.	.	.	-1.6	-0.2
O=C(Oc1cc(=O)oc2c1c(=O)n1c3c(cccc23)CC1)c1ccccc1	3.5	0.8	-4.5	-2.2	0.0	-1.1
O=C(NN1C(=O)c2cc(Br)ccc2NC1c1ccccc1Cl)c1ccncc1 (stereo unspecified)	48.5*	4.0	-1.3	1.0	-0.2	1.9
NC(=O)CCCn1c(C(=O)c2cc(Cl)c(N)c(Cl)c2)c2ccc([N+](=O)[O-])cc2[n+]1[O-]	76.6*	9.8	1.2	.	-3.0	1.6
CCOC(=O)CNc1c(-c2ccccc2)nc2ccc(Cl)cn12	12.5	7.1	23.8	2.8	2.7	2.6
O=C(COC(=O)c1ccc(O)cc1)Nc1ccccc1	3.1	3.5	5.8	-3.1	0.8	-0.6
CCN(CC)C(=O)C1=C(C)N(CCC2=CCCCC2)C(=O)C(CC(=O)NCCCN(C)C)C1 (stereo unspecified)	.	.	.	.	0.1	0.4
Cc1cc(C)n2nc(N)c(N=Nc3ccc4c(c3)OCO4)c2n1	6.0	-0.7	-5.4	4.3	-1.8	-0.3
O=C(Nc1cccc(Cl)c1)c1ccc(S(=O)(=O)NCC2CCCO2)cc1 (stereo unspecified)	0.8	-88.5*	-91.1	-4.9	-0.9	-0.4
Cc1ccccc1N=C1SC(CC(=O)Nc2ccc3ccccc3c2)C(=O)N1Cc1ccccn1 (stereo unspecified)	15.4	19.2	56.5*	-3.5	1.3	-2.5
COc1cccc(CNc2nc3cc(-c4cnn(Cc5ccccc5)c4)sc3c(=O)n2C)c1	.	.	.	.	.	-3.7
COc1nc(-c2ccccc2)ccc1-c1noc(-c2cccs2)n1	52.1*	19.0	49.3	0.0	3.0	3.2
O=C(Oc1ccc2c(c1)OCO2)c1ccc(F)cc1Cl	1.9	26.2	63.1*	1.7	-0.5	4.8
O=[N+]([O-])c1cc(-c2cnc3ccccc3n2)ccc1Oc1ccc(Cl)cc1	49.8*	10.1	37.8	1.2	-0.2	1.5
CC1(C(=O)NCCC(F)(F)F)Cc2c(-c3ccccc3)ccnc2O1 (stereo unspecified)	.	.	.	.	.	-1.8
COc1ccc(C(=O)OC(C)C(=O)NC2CCCCC2C)cc1S(=O)(=O)N1CCOCC1 (stereo unspecified)	-3.0	-2.9	-2.6	.	-1.0	1.9
O=C(Cc1ccc2c(c1)CCCC2)Nc1ccc2ccccc2c1	30.7	13.0	56.7*	0.1	0.1	4.0
CC(C)(C)C(=O)NCC12C=CC(O1)C1C(=O)N(c3ccccc3)C(=O)C12 (stereo unspecified)	1.5	183.7	203.1*	1.7	-1.5	-0.5

Screening data (PubChem BioAssay)
